Assay results published in PubChem BioAssay AID1628 (Sanford-Burnham Center for Chemical Genomics, 2009).
Out of some 190,000 compounds screened, about 930 (0.49%) were called active.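 The calls were made as follows: active = z-score of insulin promoter reporter brightness in nuclei below -3 at 5 µM, with at least 500 cells counted; inconclusive = wells with under 500 cells, flagged as toxic or sparse; inactive = the rest.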 This is one part of the list. Potency and affinity values are given separately.

assay: insulin promoter down-regulators in MIN6 cells, imaging, high-content screening, mouse beta cells (AID 1628); details: MIN6 insulin promoter GFP reporter, at 5 µM, active compounds read low

z-score, inactive:
COc1ccc(Cl)cc1NC(=O)c1c(-c2ccccc2)noc1C 18
Cn1cc(/C=C2\SC(=S)N(NC(=O)c3cccc(Cl)c3)C2=O)c2ccccc21 7.3
Cc1[nH]c2ccccc2c1C(=O)CN1CCCCC1C (configuration not stated) -1.61
COc1cc(N2CCCC2)c(OC)cc1/C=c1/sc2nc3ccccc3n2c1=O 16.8
CCOC(=O)COc1cccc2c(=O)n(CC(=O)NCCc3ccc(OC)c(OC)c3)ccc12 3.56
CCCN1C(=O)/C(=C/c2c(N3CCNC(=O)C3CC(=O)OC)nc3c(C)cccn3c2=O)SC1=S (configuration not stated) 6.46
CCN(CC)c1ccc(/C=C2/SC(=O)N(C(C)C)C2=O)o1 17.3
CC(C)NC(=O)/C(C#N)=C\c1ccc(N(C)C)o1 11.5
COc1cc2nc(/C=C/c3ccc(N(C)C)cc3)sc2cc1SC 15.9
CC(=O)Oc1ccc2c(c1)Oc1cc(OC(C)=O)ccc1C21OC(=O)c2ccccc21 15.3
COc1ccc(/C=C2\C(=O)NC(=S)N2C(=O)c2ccc(F)cc2)cc1 4.23
Cc1ccccc1C(=O)N1CCc2ccccc2C1 3.99
Cn1c(=O)c(NCCO)c2c3c(cccc31)C(=O)c1ccccc1-2 13.6
COC(=O)c1cccc(N2C(=O)c3cccnc3C2=O)c1 0.1
Cc1ccc(CNc2ccc3c(c2)OCO3)cc1 5.54
O=c1[nH]c(/C=C/c2ccccc2OC(F)F)nc2c1cnn2-c1ccccc1 3.2
O=C(CCNS(=O)(=O)c1ccc(Cl)cc1)NCc1cccs1 1.64
CN1C2CCC1/C(=C/c1cccn1C)C(=O)/C2=C\c1cccn1C 3.1
COc1ccc(C)cc1NC(=O)COC(C)=O 3.48
COc1cccc(/C=N/NC(=O)CCn2cnc3ccccc32)c1 3.74
CC12CCC(C/C1=N/O)C2(C)C (configuration not stated) 0.65
Cc1ccc(SCc2cc(-c3ccc(Cl)cc3)no2)cc1 3.09
CC1(C)C=Cc2c(c3c(c4c(=O)c(-c5ccc(O)cc5)coc24)OC(C)(C)CC3)O1 -0.78
CCc1cccc2cc3c(N)c(C(=O)Nc4ccc(S(=O)(=O)N5CCCC5)cc4)sc3nc12 8.59
Cc1sc2nc(C3CC3)nc(NCCNS(=O)(=O)c3ccccc3)c2c1C -0.22
Nc1c(C(=O)N/N=C/c2ccccc2Cl)oc2nc(-c3ccccc3)cc(-c3ccco3)c12 6.17
Cc1oc(C)c2c(=O)ccc3c(c12)OC(N)=C(C#N)C3c1ccccc1Cl (configuration not stated) 6.29
COc1cc(/C=N/N=C(\N)c2nonc2N)cc(OC)c1OC 3.59
CN(C)c1ccc(/C=C/C(=O)c2c(O)c3ccccc3oc2=O)cc1 8.78
CN(C)/C=C1/Nc2ccccc2C1=O 4.71

z-score, active:
CCOC(=O)c1cnc(-n2nc(C)cc2C)nc1NCc1ccccc1 -3.75
Cc1sc(-n2c(C)cc(/C=N/n3cnnc3)c2C)c(C#N)c1C -4.46
COc1ccc(C(=O)CSC2=C(C#N)C3(CCCCC3)C(C#N)=C(N)N2)cc1 -3.18
CCN1CCN(C(=O)C2(NC(=O)Nc3cccc(F)c3)CCCCC2)CC1 -4.67
COc1cccc(NC(=O)Cn2c(SCC(=O)N3CCOCC3)nc3ccccc32)c1 -4.09
CCCNC(=O)c1cc(OC)c(OC)cc1[N+](=O)[O-] -4.31
CN(C)S(=O)(=O)c1cc(C(=O)NCC2CCCO2)c(Cl)cc1Cl (configuration not stated) -4.71
Cc1nnsc1C(=O)N/N=C/c1ccc2ccccc2c1O -4.07
CCCCn1c(CN2CCN(c3cccc(Cl)c3)CC2)nc2c1c(=O)n(C)c(=O)n2C -5.64
FC(F)(F)c1cccc(N2CCN(Cc3cccnc3)CC2)c1 -4.71
CC(/C=C/c1ccco1)=N\NC(=O)C(O)c1ccccc1 (configuration not stated) -4.52
CCCCCc1cc(=O)oc2c(C(CCN3CCCC(C)C3)c3ccc(OC)cc3)c(OC)cc(OC)c12 (configuration not stated) -3.09
Cc1ccc(Cn2c(=N)n(CC(O)c3ccco3)c3ccccc32)cc1 (configuration not stated) -11.4
CCn1cc(C(=O)O)c(=O)c2cnc(N3CCN(C(=S)Nc4ccc(F)cc4)CC3)nc21 -3.18
CCN(C(=S)NCCOC)c1cccc2ccccc12 -3.13
COc1ccc(-c2n(Cc3ccccc3)c3ccccc3[n+]2Cc2ccccc2)cc1 -8.43
COc1ccc(C(=O)CSc2nnc(Cn3cnc4ccccc43)o2)cc1 -3.47
